Where “and” joins values, the source holds several entries; their conditions need not be identical. Equal entries are not always repeated. Inconclusive results are not listed. Calls of active or inactive are those of the source. Unless noted, the call rests on the fitted dose curve; in most records, active means well fitted curve in the direction sought with a large enough effect; inconclusive means small, poorly fitted or top-dose-only effect, or another doubt; inactive means no such curve, though single readings can be large; an effect the other way counts as inactive or inconclusive.
How the values were obtained:
[1] = Cell Viability - MRC5 (AID 434; calls by dose curve;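 further: potency means the concentration at half of the fitted maximal effect; cells exposed to compound for 40 hours at 37 °C; potency reflects cytotoxicity seen as loss of intracellular ATP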); settings: MRC5 lung fibroblast viability, qHTS
Procedure, shortened: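 AC50 values come from Hill-equation fits of intracellular ATP loss, measured by CellTiter-Glo luminescence. Normal lung fibroblasts (MRC5) had 40 hr compound treatment at 37 C, normalized between DMSO and 100 uM tamoxifen.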

[2] = Cellular Toxicity (caspase-3) HepG2 (AID 654); settings: HepG2 caspase-3 activation, luminescence; series mostly up to 92.2 µM;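 further: cells exposed to compound for 16 hours before reading; 0% = DMSO alone and 100% = caspase signal from 100 µM tamoxifen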
Procedure, shortened: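 Caspase 3/7 activation in HepG2 is measured as rising luminescence after a 16 hr treatment at 37 °C. Values are scaled between DMSO basal and 100 uM tamoxifen, and AC50 is fitted with the Hill equation.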

[3] = Cellular Toxicity (caspase-3) HUV-EC-C (AID 656); settings: HUV-EC-C cells, caspase-3 activation (apoptosis); series mostly up to 92.2 µM
Procedure, shortened: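 qHTS; HUV-EC-C, 1000 cells/well; 5 hr settle, 16 hr cmpd, 37°C; Caspase-Glo 3/7, 20 min RT; luminescence. Norm: DMSO = 0%, tamoxifen 100 uM = 100%. Hill-fit AC50.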

[4] = Cellular Toxicity (caspase-3) SHSY5Y (AID 657); settings: SH-SY5Y caspase-3 activation; series mostly up to 91.7 µM
Procedure, shortened: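 qHTS, SH-SY5Y, 1500 cells/well, 5 h pre-incubation 37 °C; compound 16 h 37 °C; Caspase-Glo 3/7 1 h RT; luminescence. Norm.: DMSO = 0, 10 uM staurosporine = 100%. Hill fit → AC50.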

[5] = Cellular Toxicity (caspase-3) BJ (AID 658); settings: BJ fibroblasts, luminescence; Potency: caspase-3 activation; series mostly up to 91.7 µM
Procedure, shortened: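 Caspase-Glo 3/7 luminescence, read 1 hr after reagent at room temperature, in normal BJ fibroblasts exposed 16 hours at 37 °C. AC50 values from Hill-equation concentration-response, scaled between DMSO basal and 10 uM staurosporine as 100%.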

[6] = Cellular Toxicity (caspase-3) MRC-5 (AID 659); settings: MRC-5 cells, luminescence, normalized: DMSO 0%, 10 µM staurosporine 100%; series mostly up to 91.7 µM
Procedure, shortened: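 Luminescent Caspase-Glo 3/7 read-out (1 h, room temperature) after a 16 h, 37 °C compound exposure of MRC-5 lung fibroblasts at 1500 cells/well. Concentration-response AC50 from Hill equation; 0% DMSO, 100% 10 uM staurosporine.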

[7] = Cellular Toxicity (caspase-3) Mesangial (AID 660); settings: mesangial cells, normalized: DMSO 0%, 100 µM tamoxifen 100%; series mostly up to 91.7 µM;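 further: combined caspase 3 and 7 activity read by Caspase-Glo luminescence; cells exposed to compound for 16 h before the caspase read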
Procedure, shortened: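 Seed cells derived from normal human renal glomeruli, incubate 5 h, add compounds across concentrations and incubate 16 h at 37 °C. Caspase 3/7 activation is then quantified by luciferase light, with AC50 derived by Hill modeling.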

[8] = Cellular Toxicity (caspase-3) SK-N-SH (AID 661); settings: SK-N-SH caspase-3 activation, qHTS, DMSO as zero, staurosporine as full; series mostly up to 91.7 µM
Procedure, shortened: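 Cells were seeded and incubated 5 hr at 37 °C, dosed with compound over a concentration range for 16 hr, then given Caspase-Glo 3/7 reagent for 1 hr at room temperature before luminescence reading.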

[9] = Cellular Toxicity (caspase-3) H-4-II-E (AID 663); settings: H-4-II-E rat hepatoma; Potency: caspase-3 activation; series mostly up to 92.2 µM;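 further: cells exposed to compound for 16 hr before readout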
Procedure, shortened: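 Caspase 3/7 activation measured by luminescent aminoluciferin substrate cleavage after 16 hr compound treatment of H-4-II-E cells in complete medium. Increase normalized between DMSO (basal) and 100 uM tamoxifen (100%); Hill-equation AC50 from concentration-response.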

[10] = Cellular Toxicity (caspase-3) Hek293 (AID 664); settings: HEK293 caspase-3 activation, DMSO = 0%, 100 µM tamoxifen = 100%; at 92.2 µM (top of the series);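 further: cells exposed to compound for 16 h at 37 °C before readout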
Procedure, shortened: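 qHTS, HEK293 (human embryonic kidney), 16 h cpd exposure in complete medium. Caspase-3/7 activation = luminescence increase; normalized to DMSO/100 uM tamoxifen; Hill-fit AC50.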

[11] = Cellular Toxicity (caspase-3) N2a (AID 665); settings: N2a cells, luminescence, normalized: DMSO 0%, 10 µM staurosporine 100%; series mostly up to 92.2 µM;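 further: compound exposure lasted 16 h at 37 °C before readout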
Procedure, shortened: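 Caspase-3/7 activation, measured as increased luminescence from aminoluciferin release, is quantified in mouse N2a cells exposed to compounds for 16 h. Values are normalized to DMSO and 10 uM staurosporine, with AC50 derived by Hill modelling.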

[12] = Cellular Toxicity (caspase-3) Renal Proximal Tubule (AID 667); settings: renal proximal tubule cells, primary cells freshly taken from rat; Potency: caspase-3 activation; series mostly up to 91.7 µM;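 further: cells exposed to compound for 16 hours at 37 °C before detection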
Procedure, shortened: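 AC50 derived by standard Hill fit of concentration-response data, normalized between DMSO basal and 10 uM staurosporine as 100% stimulation. Cells: primary rat kidney proximal tubule, 16 h treatment at 37 °C.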

[13] = MultiTox-Fluor Cytotoxicity Assay - LYMP1-001 - Dead Cells (AID 946); settings: LYMP1-001 lymphoblastoid cells, dead-cell protease fluorescence; series mostly up to 92.2 µM;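 further: 0% = DMSO and 100% = tetraoctylammonium bromide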
Procedure, shortened: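 LYMP1-001 lymphoblastoid cells (2500/well) treated 16 h at 37 C. Dead-cell protease cleavage of bis-AAF-R110 read at Ex/Em 485/520. Normalized to DMSO and 15 uM tetraoctylammonium bromide; AC50 from Hill fits.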

[14] = MultiTox-Fluor Cytotoxicity Assay - LYMP1-003 - Dead Cells (AID 961); settings: LYMP1-003 lymphoblastoid cells, dead-cell protease fluorescence; series mostly up to 92.2 µM;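 further: 0% = DMSO and 100% = tetraoctylammonium bromide; nearly all actives have a fitted effect of over 70% in size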
Procedure, shortened: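 LYMP1-003 human lymphoblastoid cells (2500/well) exposed to compound 16 h at 37 C in complete medium; dead-cell protease read with bis-AAF-R110 fluorescence (Ex/Em 485/520) after 60 min at room temperature. Normalized to DMSO and 15 uM tetraoctylammonium bromide; AC50 from Hill fit.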

[15] = MultiTox-Fluor Cytotoxicity Assay - LYMP1-003 - Live Cells (AID 962); settings: LYMP1-003 lymphoblastoid cells, MultiTox-Fluor live-cell protease fluorescence; series mostly up to 92.2 µM;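 further: 0% = DMSO only and full loss = 92 µM tetraoctylammonium bromide; cytotoxic hits lower the live-cell protease signal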
Procedure, shortened: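 Acute cytotoxicity is scored as a drop in live-cell protease activity in human lymphoblastoid LYMP1-003 cells after 16 hr compound exposure at 37 C. AC50 values come from Hill-equation modelling of concentration-response data.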

[16] = Cell Viability - LYMP1-003 - Assay at 24 hr (AID 963); settings: LYMP1-003 lymphoblastoid cell viability; series mostly up to 92.2 µM;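 further: plate controls were DMSO only for no effect and tetraoctylammonium bromide positive control for full effect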
Procedure, shortened: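 Cytotoxicity is scored as a concentration-dependent fall in ATP-linked luciferase signal in human lymphoblastoid LYMP1-003 cells treated 24 hr at 37 C in complete culture medium.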

[17] = Cell Viability - LYMP1-002 - Assay at 24 hr (AID 993); settings: LYMP1-002 lymphoblastoid cells viability; series mostly up to 92.2 µM; further: on the % scale 0 is the no-effect control and ±100 the full control effect
Procedure, shortened: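 Acute toxicity is measured as concentration-dependent loss of cellular ATP in a human lymphoblastoid line (Coriell LYMP1-002) after 24 h treatment in complete medium. ATP is quantified by luciferase luminescence and AC50 derived by Hill modelling.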

[18] = qHTS Assay for Identification of Small Molecule Inducers of Hypoxia Response (AID 2120; active means well fitted curve in the direction sought with a large enough effect in the signal ratio, with a control signal flat, not every such curve was filed as active; the % refers to the signal ratio; further: 0% is about no effect); settings: hypoxia response reporter cells, beta-lactamase ratio readout; series mostly up to 104 µM
Procedure, shortened: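 Cell-based qHTS for reporter induction: hypoxia response element controlled beta-lactamase in ME-180 cells. Compounds incubated 17 h at 37 degrees C; activity from blue/green (460/530 nm) ratio, inducers ranked by AC50.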

[19] = target: Peroxisome proliferator-activated receptor alpha (Homo sapiens) (UniProt Q07869); experiment: qHTS assay for small molecule agonists of the peroxisome proliferator-activated receptor alpha (PPARalpha) signaling pathway (AID 651778); settings: PathHunter PPARalpha complementation, chemiluminescence, 6 h; max response: hits give high values; further: % of control where 0% means no effect
Sequence of Peroxisome proliferator-activated receptor alpha (Homo sapiens) (Q07869 whole entry, looked up): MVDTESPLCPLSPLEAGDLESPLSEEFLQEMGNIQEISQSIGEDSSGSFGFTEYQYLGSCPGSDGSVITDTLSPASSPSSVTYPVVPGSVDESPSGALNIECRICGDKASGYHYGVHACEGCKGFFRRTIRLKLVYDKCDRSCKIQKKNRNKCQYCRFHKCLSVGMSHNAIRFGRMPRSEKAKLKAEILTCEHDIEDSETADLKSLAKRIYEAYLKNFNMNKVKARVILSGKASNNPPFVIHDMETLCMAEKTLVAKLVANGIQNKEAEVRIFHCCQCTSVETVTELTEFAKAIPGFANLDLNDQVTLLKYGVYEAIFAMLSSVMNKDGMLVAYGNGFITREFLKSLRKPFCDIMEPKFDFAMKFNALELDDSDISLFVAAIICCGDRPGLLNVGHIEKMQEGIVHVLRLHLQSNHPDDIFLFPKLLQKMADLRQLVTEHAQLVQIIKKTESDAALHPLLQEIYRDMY
Procedure, shortened: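 Chemiluminescence from complemented enzyme reported PPARalpha activation in cells after 6 hr of compound treatment at 37 C. The detection reagent was incubated for 60 min at room temperature, and compounds were scored as agonists.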

[20] = qHTS assay for cell viability of the p53RE-bla HCT-116 cell line (AID 743292); settings: p53RE-bla HCT-116 viability, ATP luminescence, 16 h; series mostly up to 95 µM; further: on the % scale 0 is the no-effect control and ±100 the full control effect; nearly all actives have a fitted effect of over 55% in size
Procedure, shortened: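 Compound-exposed HCT-116 (p53RE-bla) cells, 4,000 per well, were kept 16 h at 37 C following a 5 h preincubation. Cell number was estimated from total ATP by CellTiter-Glo luminescence read after 30 min at room temperature.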

CCCCOC(=O)COc1ccc(Cl)cc1Cl
inactive: Potency [1] > 92 µM | Potency [2] | Potency [3] | Potency [4] | Potency [5] | outcome [6] | outcome [7] | outcome [8] | Potency [9] | caspase-3 activation [10] -0.377% | outcome [11] | Potency [12] | Potency [13] | Potency [14] | Potency [15] | Potency [16] | Potency [17] | Potency [18] | max response [19] 7.72% and -1.16% | Potency [20]

CCCCNCC
inactive: Potency [1] > 92 µM | Potency [2] | Potency [3] | Potency [4] | Potency [5] | outcome [6] | outcome [7] | outcome [8] | Potency [9] | caspase-3 activation [10] -0.76% | outcome [11] | Potency [12] | Potency [13] | Potency [14] | Potency [15] | Potency [16] | Potency [17] | Potency [18] | max response [19] -6.73% | Potency [20]

C/C(Cl)=C/CCl
inactive: Potency [1] > 92 µM | Potency [2] | Potency [3] | Potency [4] | Potency [5] | outcome [6] | outcome [7] | outcome [8] | Potency [9] | caspase-3 activation [10] -0.884% | outcome [11] | Potency [12] | Potency [13] | Potency [14] | Potency [15] | Potency [16] | Potency [17] | Potency [18] | max response [19] -4.68% | Potency [20]

Cc1c(N)cccc1Cl
inactive: Potency [1] > 92 µM | Potency [2] | Potency [3] | Potency [4] | Potency [5] | outcome [6] | outcome [7] | outcome [8] | Potency [9] | caspase-3 activation [10] 0.378% | outcome [11] | Potency [12] | Potency [13] | Potency [14] | Potency [15] | Potency [16] | Potency [17] | Potency [18] | max response [19] -2.61% | Potency [20]

O=C(OCc1ccccc1)c1ccccc1O
inactive: Potency [1] > 92 µM | Potency [2] | Potency [3] | Potency [4] | Potency [5] | outcome [6] | outcome [7] | outcome [8] | Potency [9] | caspase-3 activation [10] -1.91% | outcome [11] | Potency [12] | Potency [13] | Potency [14] | Potency [15] | Potency [16] | Potency [17] | Potency [18] | max response [19] -2.61% and -0.719% | Potency [20]

CCOC(=O)C1OC1c1ccccc1 (stereo not given)
inactive: Potency [1] > 92 µM | Potency [2] | Potency [3] | Potency [4] | Potency [5] | outcome [6] | outcome [7] | outcome [8] | Potency [9] | caspase-3 activation [10] 0.955% | outcome [11] | Potency [12] | Potency [13] | Potency [14] | Potency [15] | Potency [16] | Potency [17] | Potency [18] | max response [19] -1.32% | Potency [20]

COc1cc(-c2ccc(N=C=O)c(OC)c2)ccc1N=C=O
inactive: Potency [1] > 92 µM | Potency [2] | Potency [3] | Potency [4] | Potency [5] | outcome [6] | outcome [7] | outcome [8] | Potency [9] | caspase-3 activation [10] 2.71% | outcome [11] | Potency [12] | Potency [13] | Potency [14] | Potency [15] | Potency [16] | Potency [17] | Potency [18] | max response [19] 20.1% | Potency [20]

c1ccncc1
inactive: Potency [1] > 92 µM | Potency [2] | Potency [3] | Potency [4] | Potency [5] | outcome [6] | outcome [7] | outcome [8] | Potency [9] | caspase-3 activation [10] -0.0676% | outcome [11] | Potency [12] | Potency [13] | Potency [14] | Potency [15] | Potency [16] | Potency [17] | Potency [18] | max response [19] -4.5% | Potency [20]

Cc1cccnc1
inactive: Potency [1] > 92 µM | Potency [2] | Potency [3] | Potency [4] | Potency [5] | outcome [6] | outcome [7] | outcome [8] | Potency [9] | caspase-3 activation [10] -1.09% | outcome [11] | Potency [12] | Potency [13] | Potency [14] | Potency [15] | Potency [16] | Potency [17] | Potency [18] | max response [19] -1.1% | Potency [20]

CCC(Cl)CC(Cl)C(Cl)C(Cl)C(Cl)C(C)Cl (stereo not given)
inactive: Potency [1] > 92 µM | Potency [2] | Potency [3] | Potency [4] | Potency [5] | outcome [6] | outcome [7] | outcome [8] | Potency [9] | caspase-3 activation [10] 5.41% | outcome [11] | Potency [12] | Potency [13] | Potency [14] | Potency [15] | Potency [16] | Potency [17] | Potency [18] | max response [19] -3.58% | Potency [20]

c1ccc(CSCc2ccccc2)cc1
inactive: Potency [1] > 92 µM | Potency [2] | Potency [3] | Potency [4] | Potency [5] | outcome [6] | outcome [7] | outcome [8] | Potency [9] | caspase-3 activation [10] 0.61% | outcome [11] | Potency [12] | Potency [13] | Potency [14] | Potency [15] | Potency [16] | Potency [17] | Potency [18] | max response [19] -0.51% | Potency [20]

CCCC(=O)OC(=O)CCC
inactive: Potency [1] > 92 µM | Potency [2] | Potency [3] | Potency [4] | Potency [5] | outcome [6] | outcome [7] | outcome [8] | Potency [9] | caspase-3 activation [10] 0.516% | outcome [11] | Potency [12] | Potency [13] | Potency [14] | Potency [15] | Potency [16] | Potency [17] | Potency [18] | max response [19] -9.39% and -1.32% | Potency [20]

Reference: PubChem BioAssay (NCATS)
